# Bioassay records (PubChem BioAssay)
# An excerpt weighted towards active compounds, which were near 3.8% of everything screened.
# GALK inh: inhibits human galactokinase; P51570; recombinant GALK, Kinase-Glo ATP luminescence, 1 h; Potency, µM (top dose mostly 57.5 µM), inactives show top-dose activity, negative = inhibition, most hits filed as inhibitors; 44,000 tested, under 10 active; AID 1347072;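 further: plate controls were full GALK reaction for no effect and reaction lacking GALK for full effect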
# Target sequence (P51570 whole entry, looked up): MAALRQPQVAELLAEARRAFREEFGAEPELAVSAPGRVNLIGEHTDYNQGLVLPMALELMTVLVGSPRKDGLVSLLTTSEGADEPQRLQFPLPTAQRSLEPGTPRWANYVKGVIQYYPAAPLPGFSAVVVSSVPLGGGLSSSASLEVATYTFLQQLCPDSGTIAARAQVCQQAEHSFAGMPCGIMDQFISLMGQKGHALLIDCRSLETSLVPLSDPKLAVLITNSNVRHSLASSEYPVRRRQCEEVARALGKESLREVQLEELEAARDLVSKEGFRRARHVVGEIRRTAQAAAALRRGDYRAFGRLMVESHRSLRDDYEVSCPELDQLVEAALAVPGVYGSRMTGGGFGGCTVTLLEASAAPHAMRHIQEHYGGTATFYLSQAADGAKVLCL
#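 Luminescent ATP-depletion readout (Kinase-Glo Plus) after 1 h room-temperature incubation of human GALK (5 nM) with galactose 100 µM and ATP 35 µM, pH 8.0 HEPES/Mg2+ buffer; compounds tested in qHTS format.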
# GPR32 ag: GPR32 (DRV1) agonism, beta-arrestin recruitment | O75388 | CHO-K1 GPR32 beta-arrestin PathHunter luminescence, 90 min; zero percent set by DMSO-only wells | activation, % at 76.9 µM | 48,000 compounds, 2.5% hits | AID 1346428;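 active means activation of at least 60% and not above a set upper limit, about 1 call in 100 departs from these limits; inconclusive means activation of 40% to 60%, or above that upper limit; inactive means activation under 40%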; further: 0% is about no effect
#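 PathHunter enzyme-fragment complementation, CHO-K1 GPR32 stable line; 2,500 cells/well, overnight attach; cpd 90 min 37 °C 5% CO2; detection reagent 1 h RT; chemiluminescence. DMSO = EC0.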
# B2AR arrestin ag: ADRB2 beta-arrestin recruitment. P07550. HTLA Tango cells, beta-arrestin recruitment, luciferase luminescence, 18 h. Potency, µM (top dose mostly 46.1 µM), hits mostly activators. 44,000 tested, under 10 active;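 further: potency means the concentration at half of the fitted maximal effect; 0% = DMSO and full agonism = EC100 isoproterenol or metaproterenol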
#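 Ligand-induced beta-arrestin recruitment to recombinant beta2-AR is measured via a tTA-driven luciferase reporter in Tango cells after 18 hr compound exposure at 37 degrees C. Concentrations span up to 46 microM.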
# PTAP-TSG101 blk: blocks PTAP binding to human TSG101, validation. 44,000 tested, under 10 active. Fluorescence polarization, FITC-PTAP peptide/Tsg101, 20 min. Potency, µM (titrated, usually from 115 µM), most hits filed as inhibitors. Q99816. AID 1347069; further: potency means the concentration at half of the fitted maximal effect; 0% is about no effect
#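 Read-out is FITC fluorescence polarization. Compounds were added to Tsg101 binding domain (10 uM final), then FITC-PTAP peptide (50 nM final), 20 min at r.t. Total S+P intensity flags fluorescent compounds.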
# NTMT1 inh: NTMT1 methyltransferase inhibition. Potency, µM (titrated, usually from 114 µM), inactives show top-dose activity change, negative = inhibition, hits mostly inhibitors. NTMT1 MTase-Glo SAH luminescence, purified enzyme. 59,000 compounds, 2.5% hits;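 further: potency means the concentration at half of the fitted maximal effect; plate controls were DMSO vehicle for no effect and no enzyme for full effect; nearly all actives have a fitted effect of over 65% in size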
# Target sequence (Q9BV86 whole entry, looked up): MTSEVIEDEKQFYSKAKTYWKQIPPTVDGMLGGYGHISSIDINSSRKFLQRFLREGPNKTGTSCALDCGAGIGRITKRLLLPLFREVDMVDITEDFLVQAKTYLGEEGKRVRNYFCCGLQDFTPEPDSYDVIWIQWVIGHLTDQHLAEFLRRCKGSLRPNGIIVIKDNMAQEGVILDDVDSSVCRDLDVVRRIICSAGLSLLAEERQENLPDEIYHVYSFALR
# SKOV3 invasion: ovarian cancer metastasis inhibition, 3D TME model; 46,000 compounds, 0.1% hits; Potency, µM (series often up to 45.8 µM), for the others: at the highest dose activity change, negative = inhibition, usual class: inhibitors; AID 1963576; SKOV3ip1-GFP adhesion/invasion on 3D omental model, fluorescence;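 further: potency means the concentration at half of the fitted maximal effect; plate controls were DMSO wells for no effect and tomatine positive control wells for full effect; nearly all actives have a fitted effect of over 65% in size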
#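 A 3D layer of primary human omental fibroblasts, mesothelial cells, fibronectin and collagen I, grown 48 hr, received SKOV3ip1-GFP cells in serum-free medium plus compounds at 0.36-46 umol/L. After 2 hr RT and 16 hr 37 C, fixed adherent GFP cells were counted; normalized to DMSO and tomatine.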
# DYRK1A inh-1: human DYRK1A kinase inhibition by ATP depletion readout; recombinant DYRK1A, Kinase-Glo ATP depletion luminescence; 100 compounds, 80% hits; shares compounds with NTMT1 inh; Potency, µM (doses to about 76.9 µM), for the others: at the highest dose activity change, negative = inhibition, actives largely listed as inhibitors
# CLK4 inh-1: CLK4 kinase inhibition, SAR round 2. AID 493204. 90 compounds, 90% hits. shares compounds with NTMT1 inh. Potency, µM (series often up to 76.9 µM), without a hit: top-dose activity, negative = inhibition, most hits filed as inhibitors. recombinant Clk4, Kinase-Glo ATP luminescence, 4.5 h
# CLK4 inh-2: blocks human CLK4 kinase in radiometric assay; shares compounds with NTMT1 inh; Reaction Biology kinase assay, 10 uM ATP; Potency, µM, usual class: inhibitors; 65 compounds, 100% hits; AID 504421; calls by dose curve
# DYRK1A inh-2: inhibitors of human DYRK1A kinase. AID 504424. Reaction Biology kinase assay, 10 uM ATP. shares compounds with NTMT1 inh. 65 compounds, 90% hits. Potency, µM, most hits filed as inhibitors;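 active means compounds that showed inhibition of Dyrk1a and received a fitted potency; inactive means compounds that showed no inhibition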
# CLK2 inh: CLK2 kinase inhibition. shares compounds with NTMT1 inh. Reaction Biology kinase assay, 10 uM ATP. Potency, µM, usual class: inhibitors. 65 compounds, 90% hits;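 active means compound that inhibits Clk2 kinase in the dose series, with an IC50 potency reported; inactive means no inhibition seen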
# CLK3 RBC: inhibitors of human CLK3 kinase; shares compounds with NTMT1 inh; recombinant CLK3 kinase assay, 10 uM ATP; Potency, µM, most hits filed as inhibitors; 65 compounds, 40% hits; AID 504428;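 active means compounds that inhibited Clk3 enough in the ten-dose series to give a half-maximal potency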
# DYRK1B RBC: inhibitors of human Dyrk1b kinase | shares compounds with NTMT1 inh | Recombinant Dyrk1b kinase assay, 10 uM ATP | Potency, µM, most hits filed as inhibitors | 65 compounds, 80% hits | AID 504429;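 active means compounds whose dose response shows an inhibitor phenotype against the kinase Dyrk1b; inactive means compounds showing no inhibitor phenotype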
# CLK1 inh: blocks human CLK1 kinase activity | 65 compounds, 90% hits | recombinant Clk1 kinase assay, 10 uM ATP | shares compounds with NTMT1 inh | AID 504430 | Potency, µM, usual class: inhibitors;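 active means compounds that block the splicing kinase Clk1 enough to give a fitted half-inhibition concentration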
# NNMT counter: human NNMT inhibition, NTMT1 counter-screen; shares compounds with NTMT1 inh; AID 1645878; NNMT MTase-Glo luminescence, SAH detection; Potency, µM (top dose mostly 57.1 µM), inactives show top-dose activity, negative = inhibition, actives largely listed as inhibitors; 120 compounds, 10% hits
# The depositor's hits bear a star; i = inactive; ? = inconclusive; . = no result shown; ! = not active in a repeat; [ ] = another dose, or the depositor's remark. Unless noted, the call rests on the fitted dose curve; in most records, active means well fitted curve in the direction sought with a large enough effect; inconclusive means small, poorly fitted or top-dose-only effect, or another doubt; inactive means no such curve, though single readings can be large; an effect the other way counts as inactive or inconclusive.
SMILES,GALK inh,GPR32 ag,B2AR arrestin ag,PTAP-TSG101 blk,NTMT1 inh,SKOV3 invasion,NNMT counter,others
CS(=O)(=O)CCNCc1ccc(-c2ccc3ncnc(Nc4ccc(OCc5cccc(F)c5)c(Cl)c4)c3c2)o1,.,9,.,.,9%,-25%,.,CLK4 inh-1=-10%
CCOc1nc(NC(=O)Cc2cc(OC)ccc2OC)cc(N)c1C#N,.,.,.,.,8%[57.5 µM],.,.,
COc1ccc(C(=O)N2CCC(c3c[nH]c4ccccc34)(c3c[nH]c4ccccc34)CC2)cc1,0%,-1,i,i,19%,i,.,
Cc1nc(C(C)N(C)c2ncnc3ccc(-c4ccc5c(c4)OCO5)cc23)cs1 (stereo unspecified),.,.,.,.,-9%[57.5 µM],.,.,CLK4 inh-1=29µM*
CCN(Cc1cccs1)c1ncnc2ccc(-c3ccc4c(c3)OCO4)cc12,.,.,.,.,?,.,.,DYRK1A inh-1=0.16µM*;CLK4 inh-2=0.014*;DYRK1A inh-2=0.038µM*;CLK2 inh=0.45µM*;CLK3 RBC=6.2µM*;DYRK1B RBC=0.23µM*;CLK1 inh=0.014µM*
CC(=O)Nc1ccc(NC(=O)C2CCN(c3cnccn3)CC2)cc1,?,16,i,i,?,i,.,
CC(=O)c1c(OCCN2CCCCC2)c(OCCC(C)c2ccc(F)cc2)c2oc(C)nc2c1C (stereo unspecified),.,.,.,.,?,.,?,
O=C(Nc1ccc(S(=O)(=O)C(F)(F)F)cc1)C1=CCN(c2ncccc2C(F)(F)F)CC1,.,.,.,.,9%[57.5 µM],.,-12%,
NCC(CNc1nc(Nc2cccc(NC(=O)N3CCCC3)c2)ncc1I)C(=O)c1cccs1 (stereo unspecified),.,.,.,.,?,.,?,
Cc1nc(CN(C)c2ncnc3cc(-c4ccc5c(c4)OCO5)ccc23)cs1,.,.,.,.,?,.,.,DYRK1A inh-1=9.2µM*;CLK4 inh-2=15*;DYRK1A inh-2=i;CLK2 inh=i;CLK3 RBC=i;DYRK1B RBC=i;CLK1 inh=i
Cc1nc(CCN(C)c2ncnc3ccc(-c4ccc5c(c4)OCO5)cc23)cs1,.,.,.,.,?,.,.,CLK4 inh-1=0.082µM*
Cc1nn(C)c2c1c(C(F)(F)F)cc(=O)n2C(C)C(=O)NCc1ccccc1Cl (stereo unspecified),1%,2,i,i,3%,i,.,
C=Cc1cc2oc(-c3ccc(O)c(F)c3)nc2cc1O,.,.,.,.,28µM*,.,?,
O=C(O)c1ccc2c(c1)nc(Nc1cccc(Cl)c1)c1ccncc12,.,.,.,.,14µM*!,-5%,?,
Cc1ccc(NC(=O)Nc2nnc(SCC(=O)Nc3ccc(F)cc3F)s2)cc1,-5%,-4,i,i,-7%,-5%,.,
CCN(CC)c1ccc(NC(=O)Cn2c(C)c3cnn(-c4ccccc4)c(=O)c3c2C)c(C)c1,-1%,-17,i,i,-16%,i,.,
COC(=O)c1cc2oc3ccccc3c2n1Cc1nc(-c2cccc(C)c2)oc1C,-9%,1,i,i,.,i,.,
O=C(O)c1cc(N(Cc2ccc(C3CCCCC3)cc2)C(=O)c2ccc(Oc3ccccc3)cc2)ccc1O,.,.,.,.,32µM*,.,-19%,
CC1(C)[C@@H](OC(=O)CCC(=O)O)CC[C@]2(C)[C@H]3C(=O)C=C4[C@@H]5C[C@@](C)(C(=O)O)CC[C@]5(C)CC[C@@]4(C)[C@]3(C)CC[C@@H]12,.,?,.,.,27%[57.5 µM],.,.,
CCOC(=O)/C=C(C)/C=C/C=C(C)/C=C/c1c(C)cc(OC)c(C)c1C,.,30,.,.,10%[57.5 µM],.,.,
